Hit rate of the full screen: of about 5,500 compounds, about 2,000 (36%) were called active. Inconclusive results (about 18%) are left out. The list shows a part of the results. A number with no mark means an inactive call. Cut-off read from the data, not from the text of the source: active = normalized growth mostly below about 0.91 (no sharp cut-off); inconclusive = no clear call, values can overlap the other calls; inactive = mostly above about 0.92.
Test: chemical genetic growth profiling, strain panel (AID 1159580);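 note: tested at 20 µM; growth read once vehicle control cultures reached saturation at 30 °C; 1 = growth at the plate median or of vehicle wells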
Conditions: growth OD
[1] = S. cerevisiae deletion strains, locus YAL013W, strain DEP1, stronger effect = lower value
[2] = S. cerevisiae deletion strains, locus YBR229C, strain ROT2, stronger effect = lower value
[3] = S. cerevisiae deletion strains, locus YDL101C, strain DUN1, stronger effect = lower value
[4] = S. cerevisiae deletion strains, locus YDL134C, strain PPH21, stronger effect = lower value
[5] = S. cerevisiae deletion strains, locus YDR150W, strain NUM1, stronger effect = lower value
[6] = S. cerevisiae deletion strains, locus YEL061C, strain CIN8, stronger effect = lower value
[7] = S. cerevisiae deletion strains, locus YGR078C, strain PAC10, stronger effect = lower value
[8] = S. cerevisiae deletion strains, locus YHR030C, strain SLT2, stronger effect = lower value
[9] = S. cerevisiae deletion strains, locus YHR087W, strain rtc3, stronger effect = lower value
[10] = S. cerevisiae deletion strains, locus YJR043C, strain POL32, stronger effect = lower value
[11] = S. cerevisiae deletion strains, locus YJR075W, strain HOC1, stronger effect = lower value
[12] = S. cerevisiae deletion strains, locus YKL190W, strain CNB1, stronger effect = lower value
[13] = S. cerevisiae deletion strains, locus YLR039C, strain RIC1, stronger effect = lower value
[14] = S. cerevisiae deletion strains, locus YLR058C, strain SHM2 (second series), stronger effect = lower value
[15] = S. cerevisiae deletion strains, locus YLR085C, strain ARP6, stronger effect = lower value
[16] = S. cerevisiae deletion strains, locus YLR262C, strain YPT6, stronger effect = lower value
[17] = S. cerevisiae deletion strains, locus YML094W, strain GIM5, stronger effect = lower value
[18] = S. cerevisiae deletion strains, locus YMR219W, strain ESC1, stronger effect = lower value
[19] = S. cerevisiae deletion strains, locus YMR263W, strain SAP30, stronger effect = lower value
[20] = S. cerevisiae deletion strains, locus YNL153C, strain GIM3, stronger effect = lower value
[21] = S. cerevisiae deletion strains, locus YNL298W, strain CLA4 (second series), stronger effect = lower value
[22] = S. cerevisiae deletion strains, locus YNL322C, strain KRE1, stronger effect = lower value
[23] = S. cerevisiae deletion strains, locus YNR030W, strain Alg12, stronger effect = lower value
[24] = S. cerevisiae deletion strains, locus YPL055C, strain LGE1, stronger effect = lower value
[25] = S. cerevisiae deletion strains, locus YPL241C, strain CIN2, stronger effect = lower value
[26] = S. cerevisiae deletion strains, locus YPR135W, strain CTF4, stronger effect = lower value

O=[N+]([O-])c1cc(C(F)(F)F)ccc1NCCCn1ccnc1
normalized growth [1]: 1.01
normalized growth [2]: 1.01
normalized growth [3]: 1.06
normalized growth [4]: 0.976
normalized growth [5]: 1.04
normalized growth [6]: 0.988
normalized growth [7]: 1.03
normalized growth [8]: 1.1
normalized growth [9]: 0.965
normalized growth [10]: 1.04
normalized growth [11]: 1.04
normalized growth [12]: 0.994
normalized growth [13]: 1.08
normalized growth [14]: 1
normalized growth [15]: 1.03
normalized growth [16]: 1
normalized growth [17]: 1.01
normalized growth [18]: 0.991
normalized growth [19]: 1.03
normalized growth [20]: 1.04
normalized growth [21]: 1.01
normalized growth [22]: 0.98
normalized growth [23]: 1.01
normalized growth [24]: 0.991
normalized growth [25]: 1.03
normalized growth [26]: 1.07

Cc1cc(C)c(C(=O)NCCNc2ccc(C(F)(F)F)cc2[N+](=O)[O-])c(C)c1
normalized growth [1]: 0.97
normalized growth [2]: 0.951
normalized growth (S. cerevisiae deletion strains, locus YCL061C, strain MRC1, stronger effect = lower value): 0.966
normalized growth [3]: 0.98
normalized growth [4]: 0.971
normalized growth [5]: 0.9
normalized growth [6]: 0.862 (active)
normalized growth [7]: 0.953
normalized growth (S. cerevisiae deletion strains, locus YGR229C, strain SMI1, stronger effect = lower value): 1
normalized growth [8]: 0.259 (active)
normalized growth [9]: 0.89 (active)
normalized growth (S. cerevisiae deletion strains, locus YJL187C, strain SWE1, stronger effect = lower value): 0.978
normalized growth [10]: 0.968
normalized growth [11]: 0.895
normalized growth [12]: 0.794 (active)
normalized growth [13]: 0.473 (active)
normalized growth [14]: 0.996
normalized growth [15]: 0.331 (active)
normalized growth [16]: 0.58 (active)
normalized growth [17]: 0.817 (active)
normalized growth [18]: 0.98
normalized growth [19]: 0.96
normalized growth (S. cerevisiae deletion strains, locus YNL128W, strain TEP1, stronger effect = lower value): 0.957
normalized growth [20]: 0.964
normalized growth [21]: 0.785 (active)
normalized growth [22]: 0.986
normalized growth [23]: 0.652 (active)
normalized growth [24]: 0.687 (active)
normalized growth [25]: 0.846 (active)
normalized growth [26]: 0.55 (active)
normalized growth (S. cerevisiae strains, strain wild type, stronger effect = lower value): 0.916

Cc1c(C(=O)NCCNc2ccc(C(F)(F)F)cc2[N+](=O)[O-])cnn1-c1ccc(F)cc1
normalized growth (S. cerevisiae deletion strains, locus YAR019C, strain CDC15, stronger effect = lower value): 0.981
normalized growth (S. cerevisiae deletion strains, locus YBL105C, strain PKC1, stronger effect = lower value): 0.971
normalized growth (S. cerevisiae deletion strains, locus YBR135W, strain CKS1, stronger effect = lower value): 0.974
normalized growth (S. cerevisiae deletion strains, locus YBR136W, strain MEC1, stronger effect = lower value): 0.978
normalized growth (S. cerevisiae deletion strains, locus YBR160W, strain CDC28, stronger effect = lower value): 0.979
normalized growth (S. cerevisiae deletion strains, locus YDL017W, strain CDC7, stronger effect = lower value): 0.982
normalized growth (S. cerevisiae deletion strains, locus YDL028C, strain MPS1, stronger effect = lower value): 0.989
normalized growth [3]: 0.988
normalized growth (S. cerevisiae deletion strains, locus YDL108W, strain KIN28, stronger effect = lower value): 0.982
normalized growth (S. cerevisiae deletion strains, locus YDL132W, strain cdc53, stronger effect = lower value): 0.978
normalized growth (S. cerevisiae deletion strains, locus YDL214C, strain PRR2, stronger effect = lower value): 0.958
normalized growth (S. cerevisiae deletion strains, locus YDR052C, strain DBF4, stronger effect = lower value): 0.985
normalized growth (S. cerevisiae deletion strains, locus YDR054C, strain cdc34, stronger effect = lower value): 0.956
normalized growth (S. cerevisiae deletion strains, locus YDR226W, strain ADK1, stronger effect = lower value): 0.982
normalized growth (S. cerevisiae deletion strains, locus YDR477W, strain SNF1, stronger effect = lower value): 0.968
normalized growth (S. cerevisiae deletion strains, locus YER123W, strain YCK3, stronger effect = lower value): 0.966
normalized growth (S. cerevisiae deletion strains, locus YER133W, strain GLC7, stronger effect = lower value): 0.982
normalized growth (S. cerevisiae deletion strains, locus YFL009W, strain cdc4, stronger effect = lower value): 0.98
normalized growth (S. cerevisiae deletion strains, locus YFL029C, strain CAK1, stronger effect = lower value): 0.977
normalized growth (S. cerevisiae deletion strains, locus YFR003C, strain YPI1, stronger effect = lower value): 0.984
normalized growth (S. cerevisiae deletion strains, locus YFR019W, strain FAB1, stronger effect = lower value): 0.973
normalized growth (S. cerevisiae deletion strains, locus YFR028C, strain CDC14, stronger effect = lower value): 0.978
normalized growth (S. cerevisiae deletion strains, locus YGR040W, strain KSS1, stronger effect = lower value): 0.958
normalized growth (S. cerevisiae deletion strains, locus YGR052W, strain FMP48, stronger effect = lower value): 1.06
normalized growth (S. cerevisiae deletion strains, locus YGR092W, strain DBF2, stronger effect = lower value): 0.935
normalized growth [8]: 0.97
normalized growth (S. cerevisiae deletion strains, locus YHR079C, strain IRE1, stronger effect = lower value): 0.954
normalized growth (S. cerevisiae deletion strains, locus YHR082C, strain KSP1, stronger effect = lower value): 1.01
normalized growth (S. cerevisiae deletion strains, locus YHR205W, strain SCH9, stronger effect = lower value): 0.962
normalized growth (S. cerevisiae deletion strains, locus YIL147C, strain SLN1, stronger effect = lower value): 0.986
normalized growth (S. cerevisiae deletion strains, locus YJL095W, strain BCK1, stronger effect = lower value): 0.978
normalized growth (S. cerevisiae deletion strains, locus YJL128C, strain PBS2, stronger effect = lower value): 0.946
normalized growth (S. cerevisiae deletion strains, locus YJL157C, strain FAR1, stronger effect = lower value): 0.943
normalized growth (S. cerevisiae deletion strains, locus YJR016C, strain ILV3, stronger effect = lower value): 0.984
normalized growth (S. cerevisiae deletion strains, locus YJR066W, strain TOR1 (second series), stronger effect = lower value): 0.933
normalized growth (S. cerevisiae deletion strains, locus YJR066W, strain TOR1, stronger effect = lower value): 0.999
normalized growth (S. cerevisiae deletion strains, locus YKL048C, strain ELM1, stronger effect = lower value): 0.949
normalized growth (S. cerevisiae deletion strains, locus YKL067W, strain YNK1, stronger effect = lower value): 0.97
normalized growth (S. cerevisiae deletion strains, locus YKL101W, strain HSL1, stronger effect = lower value): 0.947
normalized growth (S. cerevisiae deletion strains, locus YKL193C, strain SDS22, stronger effect = lower value): 0.983
normalized growth (S. cerevisiae deletion strains, locus YKL203C, strain TOR2, stronger effect = lower value): 1.01
normalized growth (S. cerevisiae deletion strains, locus YLR113W, strain HOG1, stronger effect = lower value): 0.904
normalized growth (S. cerevisiae deletion strains, locus YLR133W, strain CKI1, stronger effect = lower value): 0.941
normalized growth (S. cerevisiae deletion strains, locus YLR403W, strain SFP1, stronger effect = lower value): 0.937
normalized growth (S. cerevisiae deletion strains, locus YML070W, strain DAK1, stronger effect = lower value): 0.94
normalized growth (S. cerevisiae deletion strains, locus YMR001C, strain CDC5, stronger effect = lower value): 0.985
normalized growth (S. cerevisiae deletion strains, locus YMR205C, strain PFK2 (second series), stronger effect = lower value): 0.978
normalized growth (S. cerevisiae deletion strains, locus YMR277W, strain FCP1, stronger effect = lower value): 0.991
normalized growth (S. cerevisiae deletion strains, locus YNL006W, strain LST8, stronger effect = lower value): 1
normalized growth (S. cerevisiae deletion strains, locus YNL020C, strain ARK1, stronger effect = lower value): 0.941
normalized growth (S. cerevisiae deletion strains, locus YNL161W, strain CBK1, stronger effect = lower value): 0.975
normalized growth (S. cerevisiae deletion strains, locus YNL183C, strain NPR1, stronger effect = lower value): 0.986
normalized growth (S. cerevisiae deletion strains, locus YNL207W, strain RIO2, stronger effect = lower value): 0.973
normalized growth (S. cerevisiae deletion strains, locus YNL222W, strain SSU72, stronger effect = lower value): 0.974
normalized growth (S. cerevisiae deletion strains, locus YNL307C, strain MCK1 (second series), stronger effect = lower value): 0.939
normalized growth (S. cerevisiae deletion strains, locus YOL078W, strain AVO1, stronger effect = lower value): 0.986
normalized growth (S. cerevisiae deletion strains, locus YOL136C, strain PFK27, stronger effect = lower value): 0.938
normalized growth (S. cerevisiae deletion strains, locus YOR061W, strain CKA2, stronger effect = lower value): 0.99
normalized growth (S. cerevisiae deletion strains, locus YOR119C, strain RIO1, stronger effect = lower value): 1.01
normalized growth (S. cerevisiae deletion strains, locus YOR231W, strain MKK1, stronger effect = lower value): 0.912
normalized growth (S. cerevisiae deletion strains, locus YOR329C, strain SCD5, stronger effect = lower value): 0.984
normalized growth (S. cerevisiae deletion strains, locus YPL031C, strain PHO85, stronger effect = lower value): 0.96
normalized growth (S. cerevisiae deletion strains, locus YPL153C, strain RAD53, stronger effect = lower value): 0.954
normalized growth (S. cerevisiae deletion strains, locus YPL204W, strain HRR25, stronger effect = lower value): 0.943
normalized growth (S. cerevisiae deletion strains, locus YPL209C, strain IPL1, stronger effect = lower value): 0.979
normalized growth (S. cerevisiae deletion strains, locus YPL256C, strain CLN2, stronger effect = lower value): 0.908
normalized growth (S. cerevisiae deletion strains, locus YPR025C, strain CCL1, stronger effect = lower value): 0.979
normalized growth (S. cerevisiae deletion strains, locus YPR106W, strain ISR1, stronger effect = lower value): 0.965
normalized growth (S. cerevisiae deletion strains, locus YPR111W, strain DBF20, stronger effect = lower value): 0.962
normalized growth (S. cerevisiae deletion strains, strain NNK1, stronger effect = lower value): 0.971
normalized growth (S. cerevisiae deletion strains, strain TSCII, stronger effect = lower value): 0.982

— PubChem BioAssay AID1159580 (chemical genetic matrix, 2015)
